Assay outcomes from PubChem.
Rows were chosen to be rich in hits. Some 6% of all compounds tested hit in one or more screens of this group.
Tau fibril FP: tau fibrillization inhibition (FP) | P10636 | K18 P301L tau heparin fibrillization, Alexa594 FP, 6 h | Potency, µM (series often up to 57.7 µM), for inactives: at the highest dose activity, negative = inhibition, actives largely listed as inhibitors | 280,000 tested, 0.39% active; further: nearly all actives have a fitted effect of over 55% in size
Target sequence (P10636 561-689 P618L limits assumed): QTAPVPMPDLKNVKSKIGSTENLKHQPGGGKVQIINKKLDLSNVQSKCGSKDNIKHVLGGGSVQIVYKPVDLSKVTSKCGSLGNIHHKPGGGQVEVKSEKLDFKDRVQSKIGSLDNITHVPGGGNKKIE
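Recombinant K18 P301L […], labeled with Alexa 594 at 0.24 uM over 15 uM unlabeled; heparin inducer 20 uM final; 37 C, 6 hr; FP endpoint.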
PLK1 PBD inh: PLK1 (human) polo-box domain binding inhibition | P53350 | Plk1 PBD binding of FITC phosphopeptide, fluorescence polarization | Potency, µM, for the others: max response, negative = inhibition, hits mostly inhibitors | 360,000 tested, 2.8% active | AID 720504; further: series mostly up to about 57 µM; nearly all actives have a fitted effect of over 65% in size
Sfp inh: inhibitors of Bacillus subtilis Sfp phosphopantetheinyl transferase. Potency, µM, for the others: largest response in the series, negative = inhibition, hits mostly inhibitors. Q9F4F7. Biochemical Sfp PPTase activity, qHTS. AID 1490. 310,000 tested, 3.5% active;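 further: the enzyme is Sfp with the accession as filed and its product quenches rhodamine fluorescence; 0% = enzyme reaction without inhibitor and -100% = no enzyme wells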
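Fluorescence-quenching assay: 15 nM Sfp-PPTase preincubated 15 min at room temperature with compound, then 5 uM rhodamine-CoA and 12.5 uM BHQ-2-labelled YbbR peptide added. Fluorescence (ex 525/em 598 nm) read at start and after 30 min; difference gives rate.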
Tau fluor counter: counter-screen for tau fibril formation inhibitors; tau K18 P301L Alexa594 fluorescence, heparin fibrillization; Potency, µM (series often up to 57.7 µM), inactives show at the top dose activity change, negative = decrease; 280,000 tested, 0.93% active; AID 1463; further: nearly all actives have a fitted effect of over 55% in size
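Human K18 P301L tau (15 uM unlabeled plus 0.24 uM Alexa 594-labeled, final) in 100 mM sodium acetate pH 7 was mixed with compound and 20 uM heparin and incubated 6 hr at 37 C.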
VDR inhibitor: blocks the human vitamin D receptor; AID 504847; VDR-SRC2-3 peptide fluorescence polarization, 2 h; 400,000 tested, 0.93% active; P11473; Potency, µM, inactives show max response, negative = inhibition, hits mostly inhibitors
Target sequence (P11473 whole entry, looked up): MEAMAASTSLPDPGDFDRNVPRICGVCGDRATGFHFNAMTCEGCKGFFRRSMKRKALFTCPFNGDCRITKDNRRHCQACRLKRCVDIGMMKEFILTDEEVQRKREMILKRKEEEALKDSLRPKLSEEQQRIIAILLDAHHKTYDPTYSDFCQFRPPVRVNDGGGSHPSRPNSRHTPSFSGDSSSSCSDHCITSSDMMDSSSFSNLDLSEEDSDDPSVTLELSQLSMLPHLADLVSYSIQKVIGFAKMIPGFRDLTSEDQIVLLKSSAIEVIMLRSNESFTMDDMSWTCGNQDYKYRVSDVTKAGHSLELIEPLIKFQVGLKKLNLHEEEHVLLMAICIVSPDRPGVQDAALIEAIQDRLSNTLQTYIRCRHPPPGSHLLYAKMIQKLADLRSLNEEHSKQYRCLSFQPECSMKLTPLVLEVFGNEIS
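Fluorescence polarization assay of small-molecule disruption of VDR binding to coregulator peptide SRC2-3. Compounds and controls pin-transferred, then read after 2 h incubation at ambient room temperature.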
Tau fibril ThT: inhibitors of human tau fibril formation, thioflavin T binding; P10636; recombinant tau K18 P301L, heparin-induced fibrillization, ThT fluorescence; Potency, µM (doses to about 57.4 µM), without a hit: top-dose activity, negative = inhibition, actives largely listed as inhibitors; 270,000 tested, 2.1% active; AID 1460; further: nearly all actives have a fitted effect of over 55% in size
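Using a mix of unlabeled (15 uM) and Alexa 594-labeled (0.24 uM) tau K18 P301L, heparin-triggered fibrillization over 6 hr at 37 C was scored by ThT fluorescence.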
Numbers without * were called inactive; ? = inconclusive; nt = no result shown; ! = not active in a repeat; [ ] = another dose, or the depositor's remark. The call rests on the fitted dose curve; in most records, active means well fitted curve in the direction sought with a large enough effect; inconclusive means small, poorly fitted or top-dose-only effect, or another doubt; inactive means no such curve, though single readings can be large; an effect the other way counts as inactive or inconclusive. Unless noted, on the % scale 0 is the no-effect control and ±100 the full control effect; potency means the concentration at half of the fitted maximal effect.

SMILES	Tau fibril FP	PLK1 PBD inh	Sfp inh	Tau fluor counter	VDR inhibitor	Tau fibril ThT
CCOC(=O)c1c(S(=O)(=O)N2CCCC(C(=O)Nc3cccc(Cl)c3)C2)c(C)n(C)c1C (stereo not drawn)	5%	nt	nt	3%	23%	12%
CN1CCc2c(sc(NC(=O)c3ccc([N+](=O)[O-])o3)c2C(N)=O)C1	nt	-1%	-30%	nt	3%	nt
N#C/C(=N\Nc1ccccc1)C(N)=S	-1%	-19%	18µM*	-23%	-6%	?
CC1=Nc2cccc3cccc(c23)N1	?	-3%	?	?	-10%	22µM*
CCOC(=O)c1ccc(NC(=S)NCCc2ccc(F)cc2)cc1	28µM*	-5%	11%	?	-4%	6%
c1ccc(Cc2nnc3sc(-c4ccc5c(c4)OCO5)nn23)cc1	nt	20µM*	nt	nt	-20%	nt
CCC(=O)N(C)CCc1cc2c(c(OC)c1/C=N/NC(=O)c1ccc(Br)cc1)OCO2	-1%	24µM*	2%	-16%	?	-15%
O=C(NCc1ccco1)C(c1ccco1)N(CCc1ccccc1)C(=O)Cn1nnc2ccccc21 (stereo not drawn)	6%	3.8µM*	?	3%	2%	-1%
c1ccc(N2CCN(c3nc4ccccc4n4cnnc34)CC2)cc1	6%	2%	2%	?	-9%	?
Cc1ccc(O)c(NC(=O)c2noc3c2CCCC3)c1	13%	nt	nt	?	-4%	?
C=CCn1c(COc2ccccc2)nnc1SC(C)C(=O)N/N=C/c1cc(Cl)ccc1O (stereo not drawn)	4%	27µM*	15%	?	-24%	-10%
O=C1C(Nc2ccccc2)=C(N2CCCCC2)C(=O)c2ccccc21	?	?	-1%	-26%	?	18µM*
COc1ccccc1-c1cn[nH]c1-c1ccc(OCc2ccc([N+](=O)[O-])cc2)cc1O	?	9%	15%	-24%	13%	4%
CCCCC1=CC2=C(c3ccco3)C(=O)C(C)(OC(=O)c3ccc(OC)cc3)C(=O)C2=CN1Cc1ccc(OC)cc1 (stereo not drawn)	?	nt	71µM*!	0%[11.6 µM]	nt	14µM*!
O=C1CCCC2=C1C(c1ccc3c(c1)OCO3)c1c([nH]n(-c3ccccc3)c1=O)N2 (stereo not drawn)	8%	-13%	4%	0%	2%	-5%
CCCNC(=O)N(C)C[C@H]1Oc2ncc(C#CCc3ccccc3)cc2C(=O)N([C@H](C)CO)C[C@H]1C	nt	27µM*	nt	nt	nt	nt
COCCN1C(=O)CN(S(C)(=O)=O)CC1(C)C(=O)Nc1c(C)cccc1C (stereo not drawn)	nt	-12%	nt	nt	nt	nt
NS(=O)(=O)c1ccc(NC(=S)NC(=O)c2ccc(Br)o2)cc1	?	21µM*	56µM*	-5%	-22%	-4%
CC(C)(C)c1ccc(NC(=O)COC(=O)c2ccc(NS(=O)(=O)c3ccc(F)c(F)c3)cc2)cc1	28µM*	-27%	40%	?	-8%	3%
Cc1ccnc(OC(C(=O)O)C(OCc2ccccc2)(c2ccc(F)cc2)c2ccc(F)cc2)n1 (stereo not drawn)	nt	27µM*	26%	nt	?	nt
COC(=O)[C@@]12C[C@@H](CC(=O)NCC3CCCCC3)C(=O)N(Cc3cccc4ccccc34)C1=CCC(C)(C)C2	nt	1%	nt	nt	nt	nt
COc1ccccc1/C=C/C=N/NC(=O)c1cc(-c2ccco2)[nH]n1	-14%	?	13µM*	-25%	14%	-12%
S=c1[nH]c(-c2ccc(Cl)cc2)cs1	-7%	9.5µM*	11µM*	-21%	?	?
COc1ccc(NC(=O)N2CCC3(CC2)CCN(C(=O)c2ccco2)CC3)cc1	nt	nt	18%	nt	-3%	nt
O=c1c2sc3ccccc3c2n(Cc2ccccc2)c(=O)n1CCc1ccccc1	-15%	nt	nt	-3%	6%	8%
SMILES	Tau fibril FP	PLK1 PBD inh	Sfp inh	Tau fluor counter	VDR inhibitor	Tau fibril ThT
COc1ccc(NC(=O)c2cc(C(C)=O)n3ccccc23)cc1Cl	?	nt	nt	28µM*[quencher]	11%	-13%
COc1cccc(NC2=CC(c3ccc(C(C)C)cc3)N(c3cccc(OC)c3)C2=O)c1 (stereo not drawn)	?	nt	nt	-22%	20µM*	?
Cc1ccccc1Cc1n[nH]c(=S)n1N	3%	-11%	-30%	9%	-6%	8%
O=C1C=C(NC2=CC3OC(c4ccccc4)OCC3OC2=O)CCC1 (stereo not drawn)	?	-10%	-39%	-10%	79µM*	28µM*
CC(/C=N/n1c(-c2ccncc2)n[nH]c1=S)=C\c1ccco1	-1%	-24%	-27%	-17%	-12%	nt
O=C(NNC(=S)Nc1ccccc1)Nc1ccccc1	-9%	?	7.1µM*	-7%	-25%	-12%
O=C(Cn1cc(S(=O)(=O)Cc2ccc(F)cc2)c2ccccc21)NCc1ccccc1	-9%	nt	nt	-19%	10%	4%
O=C(COC(=O)C12CC3CC(CC(O)(C3)C1)C2)NCc1ccco1	nt	nt	nt	nt	-9%	nt
Fc1ccc(/C=N/n2cnn(Cc3ccccc3Cl)c2=S)cc1	-14%	24µM*	50µM*	-27%	?	-6%
Cc1cc(F)ccc1S(=O)(=O)Nc1ncnc2sc3c(c12)CCC3	-2%	17µM*	17%	-10%	-7%	-13%
CC(C)Oc1ccc(CNS(=O)(=O)c2cnc(N)nc2)cc1	2%	nt	nt	5%	3%	8%
COc1cc(/C=N/Nc2ncc(C(F)(F)F)cc2Cl)cc(OC)c1O	-1%	-9%	89µM*	?	14%	?
CN(C)CCCNc1cc(N2CCN(C3CCCCC3)CC2)c2noc3c2c1C(=O)c1ccccc1-3	?	nt	nt	?	-23%	3.5µM*
COc1ccccc1NCc1nnc2n1CCCCC2	-7%	nt	nt	-8%	3%	-9%
CCOc1ccc2[nH]c(=O)c(CN(Cc3ccco3)C(=O)c3cccc(F)c3)cc2c1	-13%	4%	-16%	-10%	20%	?
COC(=O)c1ccc(Oc2cc(C)nc(Cl)n2)cc1	1%	-9%	23%	-1%	3%	-1%
CCCCOC(=O)C1=C(C)N(C)C(=O)NC1c1cc2c(cc1Br)OCO2 (stereo not drawn)	nt	-10%	nt	nt	nt	nt
C=C(C)C(=O)/C=C/c1ccc(Br)cc1	-17%	nt	-12%	-3%	18µM*	-18%
